Source: PubChem BioAssay (EPA / NIEHS)
Records with an inconclusive call do not appear. The source made the active and inactive calls. How the source made its calls: active means hit-call score of the fitted dose curve at least 0.9, where 1 is the maximum; inconclusive means response in the unintended direction; inactive means score below 0.9.

biological target: Androgen Receptor/SRC-1 Co-activator, AR (gene 367) (UniProt P10275); experiment: OT_AR_ARSRC1_0960: Odyssey Thera (OT) 16-hour HEK293T Protein-Complementation Assay for Androgen Receptor/SRC-1 Co-activator (AID 2283353);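 further: actives raise the signal above DMSO so potency reflects increased AR and SRC-1 complex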
Sequence (P10275 whole entry, looked up, the tested form may be a part): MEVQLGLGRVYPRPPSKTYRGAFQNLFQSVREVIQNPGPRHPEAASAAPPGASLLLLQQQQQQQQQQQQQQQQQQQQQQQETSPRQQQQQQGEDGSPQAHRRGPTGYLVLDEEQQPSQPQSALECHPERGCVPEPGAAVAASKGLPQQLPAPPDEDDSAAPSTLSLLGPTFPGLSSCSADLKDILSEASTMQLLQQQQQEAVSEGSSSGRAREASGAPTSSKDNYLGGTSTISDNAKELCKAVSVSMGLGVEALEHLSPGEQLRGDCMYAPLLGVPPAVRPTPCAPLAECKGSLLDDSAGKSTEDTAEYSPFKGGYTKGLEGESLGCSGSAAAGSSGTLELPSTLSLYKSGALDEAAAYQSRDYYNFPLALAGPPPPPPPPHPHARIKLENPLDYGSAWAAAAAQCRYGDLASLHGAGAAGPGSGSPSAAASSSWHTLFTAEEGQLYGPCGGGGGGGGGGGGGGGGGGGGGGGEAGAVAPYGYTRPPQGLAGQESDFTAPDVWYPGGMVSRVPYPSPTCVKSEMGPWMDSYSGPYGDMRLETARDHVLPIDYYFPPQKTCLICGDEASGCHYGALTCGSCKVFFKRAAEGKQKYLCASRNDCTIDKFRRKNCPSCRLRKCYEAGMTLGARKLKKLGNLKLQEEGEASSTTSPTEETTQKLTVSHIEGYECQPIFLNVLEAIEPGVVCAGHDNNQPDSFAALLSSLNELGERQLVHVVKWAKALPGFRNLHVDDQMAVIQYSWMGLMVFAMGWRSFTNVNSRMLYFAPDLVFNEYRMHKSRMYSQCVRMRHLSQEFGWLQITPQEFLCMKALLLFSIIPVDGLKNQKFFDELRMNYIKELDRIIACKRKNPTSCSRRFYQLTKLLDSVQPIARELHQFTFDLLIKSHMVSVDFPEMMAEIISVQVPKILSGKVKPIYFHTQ
Summary of the method: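 Endpoint is gain-of-signal N/C fluorescence ratio in the 488 nm channel versus DMSO, from at least 400 cells per image, measured 16 h post-dosing. Cells: HEK293T stably carrying split-Venus AR/SRC-1 complementation constructs.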

SMILES | outcome | AC50
CC(C)=CCCC(C)CCO (centres undefined) | inactive | –
Cc1ccc(N)cc1O | inactive | –
CN(C)c1ccc(N=NS(=O)(=O)O)cc1 | inactive | –
O=C(O)c1cccc(N(Cc2cccnc2)c2ccc(OC(F)F)c(OC(F)F)c2)c1 | – | 37.1 µM (active)
CCCCCCc1ccc(O)cc1O | – | 92.3 µM (active)
Nc1nc2ncc(CNc3ccc(C(=O)N[C@@H](CCC(=O)O)C(=O)O)cc3)nc2c(=O)[nH]1 | inactive | –

biological target: Androgen Receptor/SRC-1 Co-activator, AR (gene 367) (UniProt P10275); experiment: OT_AR_ARSRC1_0480: Odyssey Thera (OT) 8-hour HEK293T Protein-Complementation Assay for Androgen Receptor/SRC-1 Co-activator (AID 2283354);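 further: hits raise the complementation signal above DMSO so AC50 marks enhancers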
Summary of the method: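 Split-Venus PCA, stable HEK293T, AR/SRC-1 fusions; 8 h exposure. Readout: 488nm N/C fluorescence ratio, ≥400 cells/image; fitted upward vs DMSO baseline.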

SMILES | outcome | AC50
CC(C)=CCCC(C)CCO (centres undefined) | inactive | –
CN(C)c1ccc(N=NS(=O)(=O)O)cc1 | inactive | –
O=C(O)c1cccc(N(Cc2cccnc2)c2ccc(OC(F)F)c(OC(F)F)c2)c1 | inactive | –
CCCCCCc1ccc(O)cc1O | – | 77.9 µM (active)
Nc1nc2ncc(CNc3ccc(C(=O)N[C@@H](CCC(=O)O)C(=O)O)cc3)nc2c(=O)[nH]1 | inactive | –

biological target: Estrogen receptor (Homo sapiens) + Estrogen receptor beta (Homo sapiens) (UniProt P03372+Q92731); experiment: OT_ER_ERaERb_1440: Odyssey Thera (OT) 24-hour HEK293T Protein-Complementation Assay for Estrogen Receptor-alpha/-beta Homodimer (AID 2283356);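 further: heteromer of ER alpha and ER beta binding domains; hits raise reporter fluorescence and both agonists and antagonists give an increase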
Sequence (P03372 whole entry, looked up, the tested form may be a part): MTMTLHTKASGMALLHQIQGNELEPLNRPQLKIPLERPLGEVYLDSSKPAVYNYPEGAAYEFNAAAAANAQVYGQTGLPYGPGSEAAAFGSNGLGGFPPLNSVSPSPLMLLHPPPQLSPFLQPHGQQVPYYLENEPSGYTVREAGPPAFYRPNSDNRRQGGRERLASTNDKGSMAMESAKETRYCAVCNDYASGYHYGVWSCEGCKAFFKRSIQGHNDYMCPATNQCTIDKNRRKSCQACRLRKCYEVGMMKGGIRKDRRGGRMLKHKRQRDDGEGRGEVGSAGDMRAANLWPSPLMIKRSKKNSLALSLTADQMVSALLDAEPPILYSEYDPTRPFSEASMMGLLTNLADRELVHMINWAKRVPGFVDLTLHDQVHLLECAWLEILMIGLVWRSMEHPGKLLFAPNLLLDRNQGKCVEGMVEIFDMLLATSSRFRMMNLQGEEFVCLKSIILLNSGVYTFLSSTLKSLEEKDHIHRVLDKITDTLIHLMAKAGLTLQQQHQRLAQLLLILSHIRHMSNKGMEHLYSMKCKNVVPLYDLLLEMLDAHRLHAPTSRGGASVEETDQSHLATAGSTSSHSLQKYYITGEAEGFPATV
Sequence (Q92731 whole entry, looked up, the tested form may be a part): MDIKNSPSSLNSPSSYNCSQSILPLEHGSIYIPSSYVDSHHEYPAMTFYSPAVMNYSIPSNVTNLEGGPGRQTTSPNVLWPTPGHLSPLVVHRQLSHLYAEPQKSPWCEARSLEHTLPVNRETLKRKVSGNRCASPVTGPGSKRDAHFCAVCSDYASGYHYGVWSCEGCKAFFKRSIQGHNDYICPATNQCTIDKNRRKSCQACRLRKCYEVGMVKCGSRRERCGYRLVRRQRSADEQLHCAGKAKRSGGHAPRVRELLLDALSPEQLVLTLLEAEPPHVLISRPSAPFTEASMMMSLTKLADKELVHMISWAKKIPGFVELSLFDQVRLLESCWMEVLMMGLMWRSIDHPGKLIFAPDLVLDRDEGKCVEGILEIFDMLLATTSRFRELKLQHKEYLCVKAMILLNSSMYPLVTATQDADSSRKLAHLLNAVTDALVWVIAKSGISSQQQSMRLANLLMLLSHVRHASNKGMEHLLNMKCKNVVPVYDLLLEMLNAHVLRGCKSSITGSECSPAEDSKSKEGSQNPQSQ
Summary of the method: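 24 h exposure; HEK293T PCA cells with ERα/ERβ LBD fragments; signal rise in nuclear or whole-cell fluorescence over vehicle.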

SMILES | outcome | AC50
CC(C)=CCCC(C)CCO (centres undefined) | inactive | –
CC(C)=CCCC(C)=CC=O | inactive | –
Cc1ccc(N)cc1O | inactive | –
CC[C@H](C)C(=O)O[C@H]1C[C@@H](C)C=C2C=C[C@H](C)[C@H](CC[C@@H]3C[C@@H](O)CC(=O)O3)[C@H]21 | inactive | –
CC(C)CCO | inactive | –
C=CC(=C)CCC=C(C)C | inactive | –
COc1ccc2sc(C(=O)Nc3nnn[nH]3)c(OC(C)C)c2c1 | inactive | –
C=CCCCCCCCCC(=O)O | inactive | –
O=c1n(CC2CO2)c(=O)n(CC2CO2)c(=O)n1CC1CO1 (centres undefined) | inactive | –
Cn1cnc([N+](=O)[O-])c1Sc1ncnc2nc[nH]c12 | inactive | –
O=C(NS(=O)(=O)/C=C/c1ccccc1)c1ccc(F)cc1Cl | inactive | –
COC(=O)c1c(Cl)c(Cl)c(C(=O)OC)c(Cl)c1Cl | – | 50 µM (active)
Cn1c(=O)cc(Oc2ccc(F)cc2F)c2cnc(NCC(C)(C)O)nc21 | – | 50 µM (active)
CCCCCCCCO | inactive | –
CCC(C)(C)C(=O)O[C@H]1C[C@@H](C)C=C2C=C[C@H](C)[C@H](CC[C@@H]3C[C@@H](O)CC(=O)O3)[C@H]21 | inactive | –
COC(=O)CC(=O)OC | inactive | –

biological target: Estrogen receptor beta (Homo sapiens) (UniProt Q92731); experiment: OT_ER_ERbERb_0480: Odyssey Thera (OT) 8-hour HEK293T Protein-Complementation Assay for Estrogen Receptor-beta/-beta Homodimer (AID 2283357);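 further: active means signal gain over DMSO baseline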
Sequence (Q92731 whole entry, looked up, the tested form may be a part): as above
Summary of the method: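 Homodimerization of ER-beta LBD measured by protein-fragment complementation in HEK293T; 8 h dosing; fixed, Draq5 counterstain; fluorescence intensity gain over DMSO baseline, positive fitting direction; laser scanning cytometry.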

SMILES | outcome | AC50
O=C(O)c1cc(N=Nc2ccc(S(=O)(=O)Nc3ccccn3)cc2)ccc1O | inactive | –
CC(C)=CCCC(C)CCO (centres undefined) | inactive | –
CC(C)=CCCC(C)=CC=O | inactive | –
Cc1ccc(N)cc1O | inactive | –
O=C(O)c1cccc(N(Cc2cccnc2)c2ccc(OC(F)F)c(OC(F)F)c2)c1 | inactive | –
CC[C@H](C)C(=O)O[C@H]1C[C@@H](C)C=C2C=C[C@H](C)[C@H](CC[C@@H]3C[C@@H](O)CC(=O)O3)[C@H]21 | inactive | –
CC(C)CCO | inactive | –
C=CC(=C)CCC=C(C)C | inactive | –
COc1ccc2sc(C(=O)Nc3nnn[nH]3)c(OC(C)C)c2c1 | inactive | –
Nc1nc2ncc(CNc3ccc(C(=O)N[C@@H](CCC(=O)O)C(=O)O)cc3)nc2c(=O)[nH]1 | inactive | –
C=CCCCCCCCCC(=O)O | inactive | –
O=c1n(CC2CO2)c(=O)n(CC2CO2)c(=O)n1CC1CO1 (centres undefined) | inactive | –
Cn1cnc([N+](=O)[O-])c1Sc1ncnc2nc[nH]c12 | inactive | –
COC(=O)c1c(Cl)c(Cl)c(C(=O)OC)c(Cl)c1Cl | – | 50 µM (active)
Cn1c(=O)cc(Oc2ccc(F)cc2F)c2cnc(NCC(C)(C)O)nc21 | inactive | –
CCCCCCCCO | inactive | –
CCC(C)(C)C(=O)O[C@H]1C[C@@H](C)C=C2C=C[C@H](C)[C@H](CC[C@@H]3C[C@@H](O)CC(=O)O3)[C@H]21 | inactive | –
